Test results: PubChem BioAssay AID430 (Sanford-Burnham Center for Chemical Genomics, 2006)
In all, about 63,000 compounds went through this assay and about 1,100 (1.7%) were called active. No stated cut-off is given here; in the data, active means cytotoxicity above about 50%; inactive means the rest. Many of the other results were omitted from the sample, so actives are more common in it than they were. Entries with a potency or affinity are not part of this list.

Test: cytotoxicity in HPDE-C7 cells, cell-based, fluorescence, HTS (AID 430);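 further: cells exposed to compound for 48 hours before viability readout; 0% = vehicle and 100% = reference cytotoxic drug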
Conditions: HPDE-C7 pancreatic duct cells viability, at 10 µM, active compounds read high

Row | Structure (SMILES) | cytotoxicity
1 | CCN(C)c1ccc(/C=N\n2nnnc2N)cc1 | 51.3% (active)
2 | COc1ccc(OC)c(C2CC(=O)NC(SC)=C2C#N)c1 (configuration not stated) | -2.9% (inactive)
3 | CCC(=O)Nc1c(C#N)c2nc3ccccc3nc2n1C1CCCCC1 | 2% (inactive)
4 | CCCn1c(NC(=O)c2ccc(Cl)c(S(=O)(=O)N3CCCC3)c2)nc2ccccc21 | 16.1% (inactive)
5 | Nc1ccc(-c2cc(N)n(-c3ccccc3)n2)cc1 | 14.8% (inactive)
6 | CCC(C)(C)n1nnnc1C(C(C)C)N1CCC(C(N)=O)CC1 (configuration not stated) | 5.6% (inactive)
7 | O=C(CC(O)(c1ccccc1)C(F)(F)C(F)F)c1cccs1 (configuration not stated) | 2.3% (inactive)
8 | O=C(O)c1ccc(NC(=O)C2CC=CCC2C(=O)O)cc1 (configuration not stated) | -3.4% (inactive)
9 | COc1ccc(S(=O)(=O)Nc2cc(C)ccc2OC)cc1C | 1.8% (inactive)
10 | Cc1ccc(Cl)c(Nc2ccccc2C(=O)O)c1Cl | 66.2% (active)
11 | COc1ccc(-n2nnnc2SCC(=O)c2cc3ccccc3o2)cc1 | -1.1% (inactive)
12 | Cn1cc(C(=O)NCCN2CCN(c3cccc(Cl)c3)CC2)c2c3ccccc3n(C)c2c1=O | -12.1% (inactive)
13 | COc1cc(C2CC(=O)c3cnc(N4CCN(Cc5ccccc5)CC4)nc3C2)cc(OC)c1OC (configuration not stated) | 46% (inactive)
14 | CCOC(=O)c1nc2ccccc2s1 | -0.3% (inactive)
15 | O=C(NC1CCCC1)C1CCCN1C(=O)Nc1ccccc1Cl (configuration not stated) | -20.3% (inactive)
16 | Cc1ccc2nc(Nc3nc(=O)c4ccccc4n3C)nc(C)c2c1 | 13.7% (inactive)
17 | Cc1ccc(OCCn2nc3ccccc3n2)c(C)c1 | -1.3% (inactive)
18 | Cc1ccc(S(=O)(=O)N(CCC#N)CCN2CCCC2)cc1 | -4.9% (inactive)
19 | CCN(CC)CCNC(=O)c1ccc2c(c1)ncn2C1CCCCC1 | 0.5% (inactive)
20 | CCOc1cc(C#N)c(NC(=O)c2ccco2)cc1OCC | 12.6% (inactive)
21 | CCOc1cc(C(=O)NCCOC)ccc1OC | -6.6% (inactive)
22 | CC(=O)Nc1c2c3c(cccc3n(C)c1=O)C(=O)c1ccccc1-2 | -6.7% (inactive)
23 | Cc1nc(Nc2nc(-c3ccccc3)cc(=O)[nH]2)nc2ccccc12 | 52.3% (active)
24 | CC(=O)Nc1ccc(S(=O)(=O)N2CCC(c3nc4ccccc4[nH]3)CC2)cc1 | 6.7% (inactive)
25 | O=C(c1ccc(Cn2cc(Cl)cn2)o1)N1CCN(Cc2ccc3c(c2)OCO3)CC1 | 12.9% (inactive)
26 | CCCc1nc(N2CCOCC2)c(C#N)c2c1CCCC2 | -18.8% (inactive)
27 | CCn1ncc(C2=NOC(C(=O)Nc3cccnc3)C2)c1C (configuration not stated) | -4.8% (inactive)
